“And” between values parts separate entries of the source, which are not always exact repeats. Equal values may be shown once. Values without a mark were called inactive. The rule behind the calls is not given here. Where a SMILES comes first, the peptide text is derived from it. The star is where a group is joined. Boc = CC(C)(C)OC(=O)*
What follows are compounds tested against Pantothenate synthetase (Mycobacterium tuberculosis (strain ATCC 25618 / H37Rv)) (UniProt P9WIL5) (assay: Recombinant Mtb pantothenate synthetase (PanC) inhibitors, coupled enzyme, confirmatory (AID 375;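 note: 0% = full reaction with vehicle and 100% = no enzyme background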)). Conditions: coupled enzyme assay; at 10 µM, active compounds read high.
Chain of Pantothenate synthetase (Mycobacterium tuberculosis (strain ATCC 25618 / H37Rv)) (P9WIL5 whole entry, looked up): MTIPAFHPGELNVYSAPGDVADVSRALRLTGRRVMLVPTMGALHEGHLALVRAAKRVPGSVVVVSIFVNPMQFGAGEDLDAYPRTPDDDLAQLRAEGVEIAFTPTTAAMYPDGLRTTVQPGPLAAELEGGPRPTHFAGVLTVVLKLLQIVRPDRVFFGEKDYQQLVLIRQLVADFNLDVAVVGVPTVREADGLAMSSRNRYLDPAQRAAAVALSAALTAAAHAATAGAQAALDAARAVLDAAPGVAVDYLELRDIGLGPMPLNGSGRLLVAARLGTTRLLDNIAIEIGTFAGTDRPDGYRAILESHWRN

Row | SMILES | inhibition
1 | Cc1noc(C)c1S(=O)(=O)NCCN1CCN(c2ccccc2)CC1 | 4%
2 | O=C(C1CCCN1S(=O)(=O)c1cccc2cccnc12)N1CCn2c1nc1ccccc12 (stereo not given) | 6%
3 | O=C(OCC#CCSc1nc2ccccc2o1)c1ccco1 | 0%
4 | Cc1cc(NS(=O)(=O)c2ccc(NC(=O)Nc3ccc4c(c3)OCO4)cc2)no1 | 0%
5 | O=C1CN(C(=O)COC(=O)c2ccccc2NC(=O)c2ccco2)c2ccccc2N1 | 0%
6 | CON(C)c1nc(Oc2ccc(=O)[nH]n2)nc(N(C)C)n1 | 1%
7 | Cc1cccn2c(=O)c3cc(C#N)c(=O)n(CCCN4CCOCC4)c3nc12 | 0%
8 | CCC1CCCCN1C(=O)CSc1nnc(-c2ccco2)o1 (stereo not given) | 1%
9 | Cc1cccc2c1N(CC(=O)OC(C)C)C(=O)C2=O | 0%
10 | CC(=O)Nc1ccc(S(=O)(=O)Nc2nc3c(s2)CCCC3)cc1 | 2%
11 | CCCCn1c(CN2CCN(c3ccccc3)CC2)nc2c1c(=O)n(C)c(=O)n2C | 0%
12 | COC(=O)c1ccccc1NC(=O)CC(NCc1ccccc1)C(=O)O (stereo not given) | 0%
13 | CC(C)Cc1n[nH]c(=O)[nH]1 | 2%
14 | COCCn1nnnc1C(c1ccccc1OC)N1CCc2ccccc2C1 (stereo not given) | 0%
15 | COC(=O)C1=C(C)N(c2ccc(C(=O)OC)cc2)C(=O)C1 | 0%
16 | COc1cc(NC(=O)C2C3C=CC(C3)C2C(=O)O)c(OC)cc1Cl (stereo not given) | 0%
17 | Cc1nc(N)c(C#N)c(-c2cccnc2)c1C | 0%
18 | Cc1nc2c(o1)CCc1ccccc1C2O (stereo not given) | 0%
19 | O=S(=O)(NCC1CCCO1)c1ccc(S(=O)(=O)N2CCc3ccccc3C2)cc1 (stereo not given) | 5%
20 | Cc1cc(C)c(C#N)c(SCC(=O)Nc2ccc(S(=O)(=O)Nc3onc(C)c3C)cc2)n1 | 0%

Row | SMILES | inhibition
21 | CCOC(=O)N1CCN(C(=O)c2ccc(CS(=O)(=O)c3ccc(OC)cc3)o2)CC1 | 1%
22 | CCOc1ccc2cc(C#N)c(SCC(=O)N3CCOCC3)nc2c1 | 0%
23 | O=C(CSc1nnc(-c2ccccc2F)o1)OCc1ccccc1 | 0%
24 | Cc1cc(=O)oc2cc(OCC(=O)OCC(=O)N3CCc4ccccc43)ccc12 | 3%
25 | c1cnn(-c2cc(N3CCOCC3)ncn2)c1 | 0%
26 | CSCCC(NC(=O)OC(C)(C)C)C(=O)NC(CC(C)C)C(N)=O (stereo not drawn) (Boc-Met-Leu-NH2; configuration not given here) | 0%
27 | C(=N\c1c(-c2ccccc2)nc2n1CCS2)/c1ccccc1 | 4%
28 | O=C(NCC(=O)N(c1ccc2c(c1)OCCO2)C(C(=O)NC1CCCC1)c1ccco1)c1ccco1 (stereo not given) | 6%
29 | Cc1cc(C)nc(Sc2ccc3nnc(C(F)(F)C(F)(F)C(F)(F)F)n3n2)n1 | 6%
30 | COC(=O)c1ccccc1NC(=O)CSc1nnc(-c2ccncc2)o1 | 0%
31 | C=CCSc1ncccc1C(=O)O | 0%
32 | COc1ccc(-n2c(Cc3cccn3C)nnc2SCC(=O)Nc2ccccc2)cc1 | 0%
33 | CCc1ccc(NC(=O)CS(=O)CC(=O)NCC2OCCc3ccccc32)cc1 (stereo not given) | 0%
34 | Cn1cccc1Cc1nnc(SCC(=O)Nc2ccc(F)cc2)n1-c1ccc(F)cc1 | 4%
35 | COc1cc(NC(=O)NC(C)(C(F)(F)F)C(F)(F)F)cc(OC)c1OC | 0%
36 | C[C@]12CCC(=O)C=C1CC[C@@H]1[C@@H]2[C@@H](O)C[C@@]2(C)[C@H]1CC[C@]2(O)C(=O)COC(=O)CCC(=O)O | 0% and 2%
37 | Cc1ccc(Cn2c(NCCc3ccccc3)nc3c2c(=O)n(C)c(=O)n3C)cc1 | 4%
38 | CCCOc1cccc(C(=O)N(Cc2ccco2)C2CCS(=O)(=O)C2)c1 (stereo not given) | 0%
39 | C1CCC(C(CC2CCCCN2)C2CCCCC2)CC1 (stereo not given) | 3%
40 | COc1cccc(C2C(C#N)=C(N)OC3=C2C(=O)CCC3)c1OC(=O)c1ccco1 (stereo not given) | 13%
